Among all 2,100 compounds or so, about 300 (14%) were called active. Not shown: some 2% with an inconclusive outcome.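 How the source made its calls: active means every replicate test run called active, with the signal falling and half-maximal concentration within twice the top valid dose; inconclusive means the replicate test runs disagree in their calls; inactive means every test run inactive, including effects in the opposite direction.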 The list is a sample of the results. Measured potencies and affinities stand elsewhere.
Test: reduced cellular PGC1a acetyl-lysine signal – cell-based, cherry-picked samples, dose response (AID 720514);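 further: 0% = neutral control wells and -100% = positive control wells; actives lower the acetylation signal so they count as inhibitors of PGC1a acetylation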
Settings: U2OS PGC1a acetylation, AlphaLISA, overnight; series mostly up to 19.5 µM; activity change, negative = inhibition: at the top concentration

Activity change, negative = inhibition, inactive:
Cc1ccc(Cl)cc1NC(=O)Cn1nc(-c2cccs2)ccc1=O 77%
Cc1ccccc1NC(=O)c1nc(S(C)(=O)=O)ncc1Cl 46.6% [at 10 µM]
C[C@@H]1CN([C@H](C)CO)C(=O)c2c(c3ccccc3n2C)-c2ccccc2CO[C@@H]1CN(C)C(=O)Nc1ccc2c(c1)OCO2 102%
CC(Oc1ccc(Cl)cc1Cl)c1nc(-c2ccc(NC(=O)c3cccnc3)cc2)no1 (stereo not given) 232% [at 5 µM]
Cc1ccc(-c2nn(C)c(=O)c3ccccc23)cc1S(=O)(=O)NCCN(C)C 32%
O=C(C[C@H]1CC[C@H](NC(=O)NC2CCCCC2)[C@H](CO)O1)NCc1ccc(Cl)cc1 39.8%
CCCCSc1ccc(NC(=O)c2cccnc2)cc1 221%
CCn1c(SCC(N)=O)nnc1C(C)C 47.9%
O=C1NC(=Nc2ccccc2Cl)S/C1=C\c1cccc([N+](=O)[O-])c1O 47.6%
CC1(Cc2ccc(Cl)s2)C(=O)Nc2c(Cl)ccc(Cl)c21 (stereo not given) 39.8%
O=C(NCc1ccccc1)N1CCC(n2cnc3cc(F)ccc32)CC1 143%
COc1ccc(C(=O)NN(C)c2nc(-c3ccccc3)cc(C)c2S(C)(=O)=O)cc1 45.8%
O=C(NCc1ccccc1)c1ccc(NC(=O)C2CC2)cc1 68.6%
CSc1nn(-c2ccc(C(=O)OC(C(=O)NC(N)=O)C(C)C)cc2)c(=S)s1 (stereo not given) 60.7%
CC(=O)Nc1ccc(NC(=O)CN(c2cc(Cl)ccc2Cl)S(C)(=O)=O)cc1 264%
Cc1nc(N2CCN(S(=O)(=O)c3ccc(F)cc3)CC2)c2c(-c3cccs3)csc2n1 57.9%
Cc1ccc(S(=O)(=O)NC(CC(C)C)C(=O)N2CCCCCCC2)cc1 (stereo not given) 129%
O=[N+]([O-])c1ccc(S(=O)(=O)c2cccc(C(F)(F)F)c2)nc1 88.2% [at 10 µM]
Nc1ccccc1Oc1ncc(C(F)(F)F)cc1Cl 66.8% [at 10 µM]
CCOC(=O)c1sc2nc(C)nc(NCc3ccccc3OC)c2c1C 33.3%
CCO[C@H]1OC(C(=O)Nc2ccccc2)=C[C@@H](c2csc3ccccc23)[C@@H]1CCCO 53.7%
O=C(NCCCN1CCOCC1)c1ccccc1N1C(=O)[C@@H]2Cc3c([nH]c4ccccc34)C(c3ccccc3)N2C1=O (stereo not given in full) 76.8% [at 10 µM]
O=C(Cc1ccccn1)NCC[C@@H]1CC[C@H](NC(=O)Nc2ccc(C(F)(F)F)cc2)[C@@H](CO)O1 3.56%
O=C(Cc1ccccn1)NCC[C@@H]1CC[C@@H](NC(=O)Nc2ccc(C(F)(F)F)cc2)[C@@H](CO)O1 -20.7%
Cc1cccc2sc(N3CCN(C(=O)c4cccs4)CC3)nc12 45.5%

Source: PubChem BioAssay AID720514 (Broad Institute, 2013)
